# Measured values published in PubChem BioAssay.
# Columns and labels:
# [1] = target: Tumor necrosis factor receptor superfamily member 10B (Homo sapiens) (UniProt O14763); test: caspase-8 TRAIL sensitization, hit retest, confirmation, cell-based, NB7+caspase-8, with/without TRAIL, luminescence panel (AID 651596); settings: NB7 neuroblastoma + caspase-8, TRAIL sensitization, luminescence viability, with TRAIL, mean of runs, at 10 µM, stronger effect = higher value
# [2] = as above; settings: NB7 neuroblastoma + caspase-8, without TRAIL, luminescence viability, without TRAIL, mean of runs, at 10 µM
# Tumor necrosis factor receptor superfamily member 10B (Homo sapiens), sequence (O14763 whole entry, looked up): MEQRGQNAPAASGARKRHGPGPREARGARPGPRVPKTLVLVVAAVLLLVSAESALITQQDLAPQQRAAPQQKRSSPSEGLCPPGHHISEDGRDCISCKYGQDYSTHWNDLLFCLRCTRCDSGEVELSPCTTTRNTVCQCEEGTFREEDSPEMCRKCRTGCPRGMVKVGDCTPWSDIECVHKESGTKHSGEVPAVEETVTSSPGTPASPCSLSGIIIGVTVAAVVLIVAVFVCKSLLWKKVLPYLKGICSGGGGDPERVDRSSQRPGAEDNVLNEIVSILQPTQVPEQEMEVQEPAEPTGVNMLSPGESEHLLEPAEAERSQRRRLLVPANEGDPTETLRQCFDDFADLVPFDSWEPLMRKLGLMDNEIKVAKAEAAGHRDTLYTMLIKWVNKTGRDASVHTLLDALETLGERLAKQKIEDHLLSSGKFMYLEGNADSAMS
Compound,activity [1],activity [2]
COc1ccc(/C=C2/Sc3ccc(C(=O)NCCN4CCCCCC4)cc3NC2=O)cc1,67.8%,94.7%
O=c1c(-c2ccc3c(c2)OCCO3)coc2cc(OC3OC(CO)C(O)C(O)C3O)ccc12 (stereo not drawn),51.8%,53.9%
Clc1ncnc2c1oc1ccccc12,82.7%,60.4%
N#Cc1c(/N=C/c2cccs2)sc2c1CCCCC2,65.7%,35.4%
C/C(=N\NC(=O)c1cc(O)ccc1O)c1cccc(NC(=O)c2ccc(Cl)cc2)c1,40.8%,24.6%
O=C(CCl)N1CCN(S(=O)(=O)c2ccc3c(c2)CCC3)CC1,97.7%,97.1%
CCc1ccc(-c2cc3c(=O)n(CC(=O)NCCCN4CCC(Cc5ccccc5)CC4)nc(C)n3n2)cc1,55.9%,71.5%
CC(C)C[C@H](NC(=O)c1nc[nH]c1C(=O)N[C@@H](CCCCNC(=O)OC(C)(C)C)C(=O)OC(C)(C)C)C(=O)OC(C)(C)C,84.7%,68.1%
CNC[C@@H](Cc1ccccc1)NC[C@@H](CC1CCCCC1)NCCCc1ccccc1,99.3%,99.6%
COc1ccccc1OCCNC(=O)c1ccc2c(c1)OCCO2,41%,45.9%
O=C(Nc1ccc2c(c1)OCCO2)c1ccc(Cl)cc1Cl,72.8%,66.6%
COc1ccccc1NC(=O)CSc1ccc(-c2ccc(-n3ccnc3)cc2)nn1,47%,38.6%
COc1ccc(-c2cc3ccc(F)cc3cn2)cc1,66.5%,58.9%
O=C(Nc1ccc(N2CCOCC2)c(F)c1)c1cccs1,48.5%,63.3%
COc1ccc(C(=O)c2no[n+]([O-])c2C(=O)c2ccc(OC)cc2)cc1,98.3%,99%
COc1ccc(C(=O)Nc2ccc(C)cn2)c(OC)c1,95.3%,95.2%
COc1ccc(C(=O)N/N=C/c2cccnc2)cc1,34.2%,40%
CCOc1ccc2cc(C#N)c(SCC(=O)OC)nc2c1,57.9%,50.3%
NC(=O)c1ccccc1N/C=C/C(=O)c1ccccc1,73.4%,58.9%
Nc1nn2cc(-c3ccccc3)nc2c2ccccc12,54.7%,53.4%
Nc1nc(N)c(-c2cccc(C(F)(F)F)c2)c(Cc2cccc(C(F)(F)F)c2)n1,81.6%,80.7%
CCOc1ccc(/C=N/Nc2ccccn2)cc1,53.4%,41.2%
COc1ccc(Oc2c(Cl)cnn(-c3ccc(F)cc3)c2=O)cc1,98%,94.2%
N#Cc1c(NC(=O)c2ccccc2)sc2c1CCCCC2,46.5%,49.6%

Compound,activity [1],activity [2]
Cn1c(-c2ccccc2)cc2onc(-c3ccccc3)c2c1=O,85.5%,85.7%
O=S1(=O)CC(c2ccccc2)=NN=C(c2ccccc2)C1,79%,75.8%
N=c1oc2cc(O)ccc2cc1C(=O)Nc1ccc(Cl)cc1,34.3%,39.3%
C(=Cc1c[nH]c2ccccc12)c1ccc2ccccc2n1,61.1%,52.8%
C[C@@H](NC(=O)c1ncn2c1c(=O)[nH]c1ccc(Br)cc12)c1ccccc1,20.2%,13%
NC(Cc1ccc(C(F)(F)F)cc1)c1csc(NC(=O)Nc2ccccc2Oc2ccccc2)n1 (stereo not drawn),75.1%,93.7%
Nc1nc(N)c2cc(Sc3ccc4ccccc4c3)ccc2n1,61%,73.9%
CCc1cc2c(=O)c(-c3cnn(-c4ccccc4)c3)c(C)oc2cc1OCC(=O)Nc1ccc(F)c(F)c1,37.2%,26.4%
Cc1ccc2[nH]c(-c3ccccc3)cc(=O)c2c1,64.8%,63%
C=CCOc1cccc(/C=C/c2nc3ccccc3c(=O)[nH]2)c1,66.8%,64.8%
CN(C)S(=O)(=O)c1ccc(-c2csc(N/N=C/c3ccco3)n2)cc1,81%,77.8%
COc1cc(C(=O)Oc2ccccc2/C=N/NC(=O)c2ccc(C)cc2)cc(OC)c1OC,51%,52.7%
O=C(CCl)N=c1sccn1Cc1ccc(Cl)cc1Cl,99.3%,99.2%
CCCOc1ccc(-c2nnc(-c3ccco3)o2)cc1,53.5%,50.9%
CCOC(=O)c1ccc(N=c2sc(C(=O)OC)cc(=O)n2-c2ccc(C(=O)OCC)cc2)cc1,67.6%,37.6%
O=C(Nc1ccccc1)c1cn2ccccc2n1,54.9%,55.7%
CN(C)c1ccc(-c2nc3ccccc3c(=O)[nH]2)cc1,91.9%,92.5%
CCCCCCC[N+](CC)(CC)CCCCc1ccc(Cl)cc1,43.9%,47.1%
Fc1cccc2sc(Nc3nnc(-c4ccccc4)o3)nc12,71%,73%
C#CCN(C[C@@H]1[C@@H](OC(=O)Nc2cccs2)[C@@H](OC(=O)Nc2cccs2)Cn2c(=O)ccc(=O)n21)S(=O)(=O)c1ccc(C)cc1,96.5%,95.8%
O=C(Nc1ccccc1)Nc1ccc(C(=O)N2CCCC2)cc1,65.6%,71.5%
CC(C)c1onc(C(=O)N2CCN(C(c3ccccc3)c3ccccc3)CC2)c1[N+](=O)[O-],98.1%,93.9%
N/C(=N\OC(=O)c1ccc2ccccc2c1)c1ccccc1Cl,99.4%,99.2%
N/C(=N\OC(=O)c1ccc(Cl)cc1)c1ccc(Cl)cc1,92.4%,76.8%

Compound,activity [1],activity [2]
CCOC(=O)c1sc(NC(=O)c2ccc(OC(C)=O)cc2)nc1C,61.3%,57.9%
CCOc1ccc(/C=C/C(=O)c2c(O)cc(C)oc2=O)cc1,74.8%,77.8%
Cc1cc(-c2ccccc2)nc(N/N=C/c2ccccc2)n1,61.6%,50.3%
COc1cc2c3nnc(-c4ccc(F)cc4)c-3cn(Cc3cccc(C)c3)c2cc1OC,48.9%,67%
COc1ccc2oc(=Nc3ccccc3)c(-c3nc4ccccc4[nH]3)cc2c1,52.8%,55%
O=C(NOCc1ccccc1)c1ccc(Cl)cc1Cl,62.6%,55.5%
Cc1csc(N/N=C/c2ccccn2)n1,59.2%,69.7%
O=C(Nc1nc2ccccc2[nH]1)C12CC3CC(CC(C3)C1)C2,66.2%,65.7%
CC1CCN(c2ccc(-c3ccc(NC(=O)C(F)(F)F)cc3)nn2)CC1,94.6%,96%
O=c1[nH]c(/C=C/c2ccccc2F)nc2ccccc12,86.9%,86.8%
O=C(Nc1ccccn1)c1ccc2c(c1)OCCO2,49.8%,47.5%
COc1ccc(C2CC(c3cccs3)=NN2C(=O)CCl)cc1OC (stereo not drawn),98.7%,98.7%
COc1ccc(C(=O)NNC(=S)NC(=O)/C=C/c2cccs2)cc1,36.2%,42.2%
Cc1c(C)c2ccc(OCC(=O)Nc3nccs3)cc2oc1=O,58.4%,57.8%
COc1ccc(OC)c(S(=O)(=O)Nc2ccc(-c3ccc4nncn4n3)cc2)c1,57.5%,59.3%
Cc1cccc(/C(N)=N/OC(=O)c2ccc(Cl)cc2Cl)c1,97.3%,91.8%
COC(=O)CSc1nnc(NC(=O)/C=C\c2ccc3c(c2)OCO3)s1,49.5%,66.2%
O=C(CSC(=S)N1CCCCC1)c1ccccc1,50.8%,35.2%
O=C(Nc1cccnc1Cl)c1ccc2c(Cl)c3c(nc2c1)CCC3,78.5%,78.4%
CSc1nnc(NC(=O)c2nc(S(=O)(=O)Cc3ccccc3F)ncc2Cl)s1,80.3%,58.1%
CCN1CCN(c2ccc(S(=O)(=O)N3CCCCC3)cc2NC(=O)/C=C/c2ccc(OC(F)F)cc2)CC1,3.5%,5.28%
O=C(COC(=O)c1ccccc1C(=O)c1ccc(Cl)c([N+](=O)[O-])c1)NC1CC1,98.7%,99.3%
CC(C)N1CCc2c(sc(NC(=O)c3ccc([N+](=O)[O-])o3)c2C(N)=O)C1,-2.23%,93.5%
C#Cc1ccccc1OCCCN1CCC(C(O)(c2ccccc2)c2ccccc2)CC1,97.2%,94.2%

Compound,activity [1],activity [2]
NC(=S)NN=C1c2ccccc2-c2c(F)c(F)c(F)c(F)c21,72.1%,71.4%
N#Cc1cc2c(nc1SCC(=O)Nc1nccs1)CCCCC2,67.8%,69.2%
Cc1cc(C)nc(Nc2nc(-c3ccccc3)cs2)n1,72.5%,71.3%
COc1ccc(CC(N)c2csc(NC(=O)Nc3cccc(C(F)(F)F)c3)n2)cc1 (stereo not drawn),39.6%,87%
CCOc1cccc(C(=O)Nc2ccc3[nH]ncc3c2)c1,61%,67%
O=S(=O)(c1ccccc1)c1nnn2c1nc(NC1CCN(Cc3ccccc3)CC1)c1ccccc12,97.9%,48.9%
COc1ccc(S(=O)(=O)N2CCC(C(=O)NCCC3=CCCCC3)CC2)cc1C,13.8%,22.2%
Cc1cc(C(=O)COC(=O)c2cccn2C)c(C)n1Cc1ccco1,54.5%,39.2%
O=C(/C=C/c1cccc(F)c1)N1CCc2ccccc21,55.1%,52.8%
O=C(C[C@H]1C/C=C\C[C@@H](NC(=O)OCC2c3ccccc3-c3ccccc32)C(=O)O[C@@H](c2ccccc2)CNC1=O)N[C@H](CO)Cc1ccccc1,64.2%,43.2%
O=C(/C=C/Nc1ccccc1)c1ccccc1,63.1%,44.8%
Cc1ccc(-c2cc(C(=O)N3CCOCC3)no2)cc1,69.7%,65.2%
Cc1ccc(NC(=O)c2ccc(CSc3nnnn3C)cc2)cc1,44.9%,37.7%
Cc1ccnc(NC(=S)NC(=O)c2cccs2)c1,90%,87.7%
Nc1c(-c2ccccc2)cnc2c(-c3ccccc3)cnn12,73.7%,77.2%
COc1ccc(Cn2c(SCc3ccccc3C)nc3cc(OC)c(OC)cc3c2=N)cc1,72.7%,90.9%
C/C(=N\NC(=O)c1ccccc1NC(=O)c1ccc(Cl)cc1)c1ccncc1,99.1%,99%
Cc1nc(-c2ccc(C(=O)Nc3cccc(F)c3)cc2)cs1,76.6%,73.5%
CCc1ccc(-n2nc3cc(C)c(N)cc3n2)cc1,64.4%,51.1%
Cc1ccc2nc(NC(=O)c3ccc(-c4nc5ccccc5s4)s3)sc2c1,56.8%,17%
CC(=O)Nc1cc(-c2cccc(C(=O)NCCN(C)C)c2)cn2c(-c3cccc(C(F)(F)F)c3)cnc12,65.3%,89.8%
CS/C(Nc1cc(Cl)ccc1Cl)=C(/C#N)C(=O)c1ccco1,60.1%,65.6%
